Bioassay records: PubChem, The Scripps Research Institute Molecular Screening Center
hgDAF12 agonist: activates the H. glycines DAF-12 receptor ligand-binding domain | HEK293 GAL4-hgDAF12 UAS-luciferase reporter, agonist luminescence; normalized to butyrate control | activation, % at 6.8 µM | 370,000 tested, 1.8% active;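 active means activation above a cutoff set at the mean of all screened compounds plus 3 SD, cut at about 10% in these data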
ssDAF12 agonist: S. stercoralis DAF-12 activation, primary screen; HEK293 ssDAF-12/GRIP1 lit1-tk-luc reporter, luminescence; % of 3 µM dafachronic acid response; activation, % at 6.8 µM; 370,000 tested, 1% active;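 active means activation above the mean over all tested compounds plus 3 SD, cut at about 0.9% in these data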
DAX1 inh-1: inhibitors of DAX1 repression of SF-1 activated StAR promoter. inhibition, % at 6.8 µM. AID 652010. 370,000 tested, 1.1% active. HEK293T StAR-luciferase reporter, SF-1/DAX-1 repression relief;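 active means inhibition above the mean over all tested compounds plus 3 SD, cut at about 3.6% in these data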;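 further: higher inhibition means more luminescence from relief of DAX-1 repression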
hcDAF12 agonist: H. contortus DAF-12 activation, primary screen | HEK293 hcDAF-12 lit1-tk-luc reporter, luminescence; 0% DMSO, 100% Δ7-dafachronic acid | 370,000 tested, 1.4% active | AID 652067 | activation, % at 6.8 µM;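 active means activation above the mean of all tested compounds plus 3 SD, cut at about 5.5% in these data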
DAX1 inh-2: NR0B1 (DAX1) inhibition | HEK293 Gal4-DAX1 luciferase reporter, luminescence | inhibition, % at 6.75 µM | 340,000 tested, 0.99% active | AID 504766;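 active means inhibition above the mean over all tested compounds plus 3 SD, cut at about 4.2% in these data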;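 further: inhibition shows as a rise in luminescence from relieved DAX1 repression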
Target sequence (P51843 207-470 limits assumed): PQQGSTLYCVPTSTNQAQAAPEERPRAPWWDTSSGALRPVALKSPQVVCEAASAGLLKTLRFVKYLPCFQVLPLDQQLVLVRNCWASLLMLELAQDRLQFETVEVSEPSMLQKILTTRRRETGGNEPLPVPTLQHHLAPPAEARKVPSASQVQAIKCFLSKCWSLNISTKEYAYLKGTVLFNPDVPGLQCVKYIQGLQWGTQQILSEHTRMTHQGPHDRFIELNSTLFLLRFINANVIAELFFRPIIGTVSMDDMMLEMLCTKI
Numbers stand for hits; - = inactive; . = not tested or not shown. Rows were chosen to be rich in hits. Some 4.1% of all compounds tested hit in one or more screens of this group.

SMILES | hgDAF12 agonist | ssDAF12 agonist | DAX1 inh-1 | hcDAF12 agonist | DAX1 inh-2
COc1ccc(CN=Cc2c(O)[nH]c3ccccc23)cc1 | - | - | - | - | -
O=C1OCc2cc(NC(=O)C3CCCO3)ccc21 (stereo unspecified) | - | - | - | 5.8 | -
CCN(CC)C(=O)CC[C@@H]1CC[C@]2(CCCN(C(=O)C3CCCCC3)C2)O1 | - | - | - | - | .
COC(=O)C1CCN(c2nc3ccccc3nc2C(C#N)C(=O)OCC(C)C)CC1 (stereo unspecified) | - | - | - | - | -
O=C(Nc1ccc(Cl)cn1)Nc1ccccc1F | - | 1.6 | - | - | 6.9
O=C(NC1CCOc2ccccc21)c1ccccn1 (stereo unspecified) | - | - | - | 5.8 | -
CC1NC(=O)c2cc3ccccc3cc2-n2c1nc1cc(F)ccc1c2=O (stereo unspecified) | - | 1.8 | - | - | -
O=C(Nc1nc2ccc(Cl)cc2s1)[C@@H]1CCCN1C(=O)c1cccs1 | - | - | - | 5.7 | -
COc1ccc(-n2c(C)cc(/C=C(\C#N)C(=O)NCc3ccco3)c2C)cc1 | - | - | - | - | -
CCOc1ccc(/C=C2\CCc3ccccc3C2=O)cc1 | - | - | - | - | -
S=C(NCc1ccccn1)Nc1ccc(Br)cc1Cl | - | - | - | - | 5.6
COC(=O)CSc1nc2ccccn2c(=O)c1C=O | - | 1.5 | - | 6.3 | -
CC(Oc1ccccc1)C(=O)N=Nc1c(O)[nH]c2ccc(Br)cc12 (stereo unspecified) | - | 2.2 | - | - | -
O=C(Nc1cc([N+](=O)[O-])c2[nH]c(=O)c3ccccc3c2c1)C(F)(F)F | - | - | 3.9 | - | -
COC(=O)c1ccc2nc(NC(=O)CSCC(=O)OCC(=O)c3ccccc3)sc2c1 | 12.5 | - | - | - | -
Cc1ccnc(NC(=O)c2ccc3[nH]c(=O)c(=O)[nH]c3c2)c1 | - | 3.3 | - | - | -
CC1CC(c2ccccc2)=Nc2ccccc2N1 (stereo unspecified) | - | - | - | 5.7 | -
CC(=O)NNc1nc2ccccc2s1 | - | - | - | - | -
CCOC(=O)C1CCN(C(=O)c2cc3cc(Cl)ccc3[nH]2)CC1 | - | - | - | 6.5 | -
Cc1ccc2nc(NC(=S)NC(=O)c3ccco3)sc2c1 | 12 | - | - | - | 5.2
CCOc1ccc(/C=N/OCC(=O)Nc2cc(C)on2)cc1 | - | 1.6 | - | - | -
COc1ccc2nc(NC(=O)CSc3nc4ccccc4o3)sc2c1 | - | - | - | - | 4.7
COC(=O)c1cc(-c2ccc(C)c3ccccc23)c(=O)n2c1CCC2 | - | - | - | - | .
COc1ccccc1NS(=O)(=O)c1cccc(C(=O)NCC(c2ccco2)N2CCCC2)c1 (stereo unspecified) | - | - | - | - | -
Cn1c(Cc2cccs2)nnc1SCC(=O)Nc1ccc2c(c1)OCO2 | - | - | - | - | .
SMILES | hgDAF12 agonist | ssDAF12 agonist | DAX1 inh-1 | hcDAF12 agonist | DAX1 inh-2
COc1cccc(C(=O)Nc2ccc3[nH]ncc3c2)c1 | 11 | - | - | - | -
COc1ccc2c(c1)N=CN1CCc3c([nH]c4ccccc34)C3=NCC[C@@]321 | - | - | . | - | .
O=C(N/N=C/c1cc([N+](=O)[O-])ccc1O)c1ccc2c(c1)OCCO2 | - | - | - | - | -
COCCN(Cc1cc2cc(C)ccc2n2nnnc12)C(=S)Nc1ccc(OC)cc1 | - | - | - | - | -
FC(F)(F)c1cccc(N2CCN(C3=Nc4ccccc4Sc4ccccc43)CC2)c1 | - | - | - | - | .
Cc1ccc(-n2nnnc2SCn2nnc3ccccc3c2=O)cc1 | 13 | - | - | - | -
CCC(=O)Nc1ccc(S(=O)(=O)Nc2ccccn2)cc1 | - | 1.4 | - | - | -
COc1ccc(C2=Nc3ccccc3C2(O)CCN2C(=O)c3ccccc3C2=O)cc1 (stereo unspecified) | 10 | - | - | - | -
CC(COc1cccc(OC(F)(F)F)c1)CN1CCC(C(O)(c2ccccc2)c2ccccc2)CC1 (stereo unspecified) | - | - | - | - | .
CCC(Cc1ccccc1)NC(=O)Cn1ncc2ccsc2c1=O (stereo unspecified) | 11.4 | 1.0 | - | 5.9 | -
Cn1c2c(c(=O)n(C)c1=O)[C@@]1(C(=O)Nc3ccccc31)C(C#N)=C(N)O2 | - | - | - | - | -
Cc1ccccc1Cn1cc(NC(=O)c2cc(-c3cccs3)on2)cn1 | - | - | - | - | -
CN(NC1OC(=O)c2ccccc21)c1ccccc1[N+](=O)[O-] (stereo unspecified) | - | - | - | - | 8.0
Cc1cccc(C)c1NC(=O)COn1nnc2ccc(C(F)(F)F)cc21 | - | - | - | - | -
O=C(O)c1cccc(S(=O)(=O)Nc2ccc(OCc3ccccc3)cc2)c1 | - | - | - | - | -
O=C(Nc1ccccn1)c1ccccc1 | - | - | 3.9 | - | -
O=C(c1ccc(CSc2nc3ccncc3[nH]2)cc1)N1CCCCCC1 | 13 | - | - | - | -
CC(C)c1cc(O)c(-c2ccccc2)c(=O)n1-c1ccc(Cl)cc1 | - | - | - | - | -
NC(=O)CSc1nc(N)c2c3c(sc2n1)CCCCC3 | - | - | - | - | -
CCCC1CCC2(CCCN2CCOC(=S)Nc2ccccc2Br)CC1 (stereo unspecified) | - | - | . | - | .
Oc1[nH]c2ccccc2c1/C=N/c1nccs1 | - | - | - | 5.7 | -
CCOC(=O)[C@]12CCCCC/C=C\1N(CCc1ccc(Cl)cc1)C(=O)[C@H]2CC(=O)N1CCN(C(=O)C2CC2)CC1 | - | - | - | - | .
C[C@@H]1COc2cccc(F)c2S(=O)(=O)N1C | - | - | - | - | .
O=C1CN(CCN2CC(=O)N(Cc3ccccc3)C(=O)C2)CC(=O)N1Cc1ccccc1 | - | - | - | - | -
C[C@@H]1COc2cc(Br)ccc2S(=O)(=O)N1Cc1cn(Cc2ccc(F)cc2)nn1 | - | - | - | - | .
SMILES | hgDAF12 agonist | ssDAF12 agonist | DAX1 inh-1 | hcDAF12 agonist | DAX1 inh-2
COC(=O)[C@]12C[C@H](CC(=O)NCC34CC5CC(CC(C5)C3)C4)C(=O)N(CCc3ccc(OC)c(OC)c3)C1=C[C@H](COCc1ccccc1)O[C@@H]2C | - | - | - | - | .
Cc1cc(N2CCN(C(=O)OC(C)(C)C)C[C@H]2C)ccc1Br | - | - | - | - | .
O=C(N/N=C/c1ccoc1)c1ccccc1 | 11 | 1.1 | 6.4 | - | -
CCOC(=O)[C@]12CCCCC/C=C\1N(Cc1ccc(OC)cc1)C(=O)[C@H]2CC(=O)NCc1ccccc1 | - | - | - | - | .
Cc1cc2nc3ccc(N(C)C)cc3nc2cc1N | - | 1.1 | 4.4 | 6.3 | -
O=C(c1ccc(F)cc1)N1CCN2C(=O)c3ccccc3C12c1ccc(Cl)cc1 (stereo unspecified) | - | - | - | - | 4.2
NC(=O)c1cc(Cc2ccccc2)sc1NC(=O)c1ccco1 | 12.8 | - | - | - | -
